# The supplement of paper PMC12632987
# B1: uchl1_143_7491 (protein)
# chain: GLDNLEVETVEIEVSEEDTPEELAARLREVIEEALAKGKALRIILTVPPDPNVRLMVNTVARRVLREFAQEHRDELKYVEIYARDEETGKEQLLAEFVNP
# B2: uchl1_155_7502 (protein)
# chain: MRTVRITIDVTLPDATETVEVTLERTVSDKPEDREALAEEVAATVDAILAQGKNVRLTVTVTVPDKMVVAASLYQAIRRRVRAVARRHGAEVVITAEVVP
# B3: uchl1_155_7501 (protein)
# chain: MATVTVTATGTAPDGTTHTLTKTFEGITSSVEDLLALREAVLALLVELAKKVKGDVDVVVEVSNADANTRVGIGTAVRRAASEAGKQTGLTVSVTIREVA
# B4: uchl1_155_7499 (protein)
# chain: GTTVTVTATGTAADGTTHTLTKTFEGITSSVEDMLALRDEILAMLLELAAKVDGDIDLKVDVSNATANQAVGIGTAVRRAASEAGKETGLTINVDITGLP
# B5: uchl1_143_7487 (protein)
# chain: AVEVIELSPEEVAAWLALPDEEALAALEAVLEAAVDRGVDTLVRIPAPEDANDRLRLNTLVRRAARRVAAAHADRIDSVTISQEKDPNGPPRLVVSIRVK
# B6: uchl1_143_7481 (protein)
# chain: SLENVEVLEVEITVTRETRPEDLYARLLAAIREAHAAGKALRITITVEPDANVRVMVGNVAKRAVRDAAQELGEPFVRTLILARDAETGKTQTLVDVEAP
# B7: uchl1_143_7478 (protein)
# chain: GAPEPEIPVIRLELDAADSDEEIRKRALEAAKEAAEKGAALEIIITVPPDPNARVRANNIAKRLAREIIKKYGDKIKELRVLLRDEETGREDLIALYEKP
# B8: uchl1_143_7472 (protein)
# chain: AAEARPVRTVEIDVTLDDTPEEIEARLLAAAEEAIAAGEDLRIVVTVPPDPNKRLMVNTVAKRVARRVARAHADRVRRLEIYARDAETGKEQLIAEIVRP
# B9: uchl1_143_7485 (protein)
# chain: EVRVIELTPEQVAAILSASPEAALATLEAIFEAAVALGVDTRVVLPAPADANDRLRLNTLVRRAARRVAKRRADEIDAVVISNERDPDRPARLVVTITVK
# B10: uchl1_155_7498 (protein)
# chain: GTTVTVTATGTAADGTVVTSTTTFTGLTSSVADMQALQAAILAQLLAVAAQVDGDIDLAVTVSNATANQAVGIGTAVRRAASQAGKQTGLTINVTLTGAP
# B11: uchl1_155_7496 (protein)
# chain: MLRVRVTITGTNADGTTLTRELELEIENPTLEKIQEAAREIAEAVREFALAVDGPVEVRVEVSADRRLHAASFSQALRRALREVAKETGKEITLDVRGVP
# B12: uchl1_143_7480 (protein)
# chain: GAPARPVVTRTLRFTEEDTPEEIRARITAAIRALVATGQDGVLLLTVPPNPNMRVMVSTVARRALREVAQETRAPGVTLTVEARDEETGKVDVLATADLK
# B13: uchl1_143_7479 (protein)
# chain: GAAPRPVVTTTLTFTEEDTPEEIRARITAALRALVATGQDGVLLLTVPPNPHMRVMVNTVARRALREVAQATHAPGVTLTVQARDAETGKVDTLATAVLE
# B14: uchl1_143_7483 (protein)
# chain: EVVVIELSPEEVEEILSLSPEEALERVYEILREAVELGRDTEVVFPAPADANDRLRLGTIVRRAARKVAKDRADLIDAVEIYQRRDPNRPPALVVRITRK
# B15: uchl1_143_7482 (protein)
# chain: EVEVIRLTPEEVEEILSLSPEEALARVKEILAAAVELGKDTEVVFPAPEDANDRLRLGTIVRRAAREVAKEYADKIESVEIYQEKDPDEPPRLVVRITKK
# B16: uchl1_143_7474 (protein)
# chain: PLEHMEIETVEIEVSETDTPEEIEKRLREAIEKGIEKGKALRIVVTVPPDANKRLMVNTVARRVARETAKKYKDKLKYLEILLRDRETGKVDLAALIERP
# B17: uchl1_143_7477 (protein)
# chain: GAPEEPIETIKLTLDASMSDEEIRAKAMAAAEEAAAKGAALEITIVVPPDPNARVRANNIAKRIAREIIQKYGDKIKELKIYLQDEETGKKDLIALYEKP
# B18: uchl1_155_7497 (protein)
# chain: MTTVTVVVTGTSPDGTTVTKTKTFEGLTSSVADLEALREAMKAMIVETAKEVKGDVDVTVNVTNATANQAVGIGTAARRAANEAGKETGLTVSLTLVGVP
# B19: uchl1_143_7489 (protein)
# chain: EVRVLDVSEAEVAEILALSPEEAVAAIYARLSAAIALGVDTEVRFPAPERANDRLRLGTAVRRAARRAARDHADEIADVVIYNERDPDERPRLVVRITRK
# B20: uchl1_143_7476 (protein)
# chain: PPEALPVLETTIEVSEDDTPEEIRARLMAAIDEALAAGKAARIVIVVPPDANKRLMVNTVARRVAREAARRYGERLRYLEILLRDKETGKEQLVALVERP
# B21: uchl1_143_7484 (protein)
# chain: EVKVIELSPEEVAEILSASPEEALARLKEILEEAVELGVDTEVVLPAPADANDRLRLNTLVRRAAREVAKKYADKIDSVTISQRLDPDEPPKLVVSIKVK
# B22: uchl1_143_7473 (protein)
# chain: HHHMMETETVEIEVKEDDTPEEIRERMMKAIEEAIAAGKNLRIVITVPSDANKRLMANTVAKRVAREAAKKYREKLKRLEIYLRDKETGKEDLIALVENP
# B23: uchl1_143_7486 (protein)
# chain: EVEVIELSEEEVAEILALSPEEALERLKEILREAVELGKDTRVLIPAPEDANDRLRLNTLVRRAAREVAKEYADKIESVTISQERDPNGRPRIVVEIKVK
# B24: uchl1_143_7490 (protein)
# chain: SSSDLPVEEVTITVTLDDTPEQIRARLRAAIEAAVAAGRALRINITVPADPNMRLMVNTVARRVAREVARAHADRVRHVEIYATDAATGKTDLLAEVVNP
# B25: uchl1_155_7500 (protein)
# chain: GTTVTVTVTGTASDGTTHTLTKTFEGLTSSVADMEALREAILAMLLELAAKVDGDIKLTVNVRNATANQAVGIGTAVRRAASEAGKKTGKTIDVDITGLP
# B26: uchl1_143_7475 (protein)
# chain: APAALEVLTTHLEVGEDDTPEEIRARLLAAIDEALAAGKAAEIVVTVPPDANKRLMVNTVARRVAREAARRYGDRLRLLRILLRDAETGRTQLVALVERP
# B27: uchl1_143_7493 (protein)
# chain: GAPAEEVVVLELTIEETDTPEEIRAKITAAIEEAVATGKPSVVVITVPPDPNVRVTVGNAAKRAVREAAKAHGDQIKDLRVVARDAETGKEQLLAEVVNP
# B28: uchl1_143_7492 (protein)
# chain: GAAAVPVLRVEITVTRDTTPEELRARLEAAVREAAARKAALEVTITVPPDPNLKLMVNTVARRVARRAAREYADTLPRLTINARDAETGKTQVVAEAVNP
# B29: uchl1_143_7494 (protein)
# chain: GPVVEPVVVIELRIERTDTPEEIRAKIRAAVEEAVATGKPTVIEITVPADANMRLTVSTSARRVAREAAKEHPDKIKDLRIYARDEETGKRQLIAEVIKE
# B30: uchl1_143_7488 (protein)
# chain: EVKVIELSPEEVAEILSLSDEEALARLKEIIEAAVELGVDTEIRIPAPEDANDRLRLHTLVKRAAREVAKKYADKIDSVEIYQELDPNARPRIVVRITVK
# B31: uchl1_143_7471 (protein)
# chain: GEPEPPTLEVHIEVDETTTPEEIREKLWKAIEEAAKAKKNLKITITVPADSNKRLMVTTVAKRVAREAAKKYKNELKKLEIYARDAATGKEQLIAEYENP
# B32: uchl1_155_7495 (protein)
# chain: MLEVEVEVVARRPDGTVARERFRFRTEEITPENRRALAERVAERVREFVERHGGDVDVTVRIRSPSQIARASLYRAIRIRLREVAKELGVEVTVRAEPVP
# Target: UCHL1, P09936
# Sequence (P09936 whole entry, looked up, the tested form may be a part): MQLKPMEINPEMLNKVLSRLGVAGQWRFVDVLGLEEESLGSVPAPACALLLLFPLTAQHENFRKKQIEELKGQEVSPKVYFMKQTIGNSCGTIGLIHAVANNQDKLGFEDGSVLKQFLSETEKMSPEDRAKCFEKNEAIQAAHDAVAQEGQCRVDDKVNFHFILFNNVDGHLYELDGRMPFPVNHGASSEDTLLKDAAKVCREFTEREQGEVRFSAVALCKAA
# Assay: median log2 fold change of GCK-ALFA target abundance (FLAG IP / Myc IP barcode read proportion) (log2 ratio); each designed protein is fused to an ALFA-tag nanobody in HEK293 cells to bring the named protein to FLAG-tagged glucokinase (GCK); Myc marks an untargeted standard; higher = target protein stabilised (more abundant)
# Conditions: target protein: 3xFLAG-MCP-GCK-ALFA reporter; HEK293 landing pad (RPLP)
# In short: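 HEK293 landing-pad cells received a recombined binder library fused to the ALFA nanobody and were induced with 2 μg mL^−1 doxycycline, then transfected with a plasmid encoding a FLAG-tagged target and a Myc-tagged standard. Lysates were collected after 48 h for anti-FLAG and anti-Myc immunoprecipitation, and the circular RNA barcodes were reverse transcribed, amplified and sequenced. Target abundance for each binder is the median log2 ratio of FLAG to Myc barcode read proportions. Barcodes had to reach a proportion of at least 10^−7 in both replicates, each binder needed at least 3 barcodes per replicate, a pseudocount of 10^−6 was applied, and the two replicates were pooled.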
row,Binder,median log2 fold change
1,B1,0.302
2,B2,-0.0533
3,B3,0.237
4,B4,0.302
5,B5,0.226
6,B6,0.391
7,B7,0.179
8,B8,0.3
9,B9,-0.394
10,B10,0.16
11,B11,0.0376
12,B12,-0.0743
13,B13,0.219
14,B14,-0.0334
15,B15,0.231
16,B16,0.325

row,Binder,median log2 fold change
1,B17,0.136
2,B18,0.314
3,B19,0.144
4,B20,0.0615
5,B21,0.0432
6,B22,0.139
7,B23,0.252
8,B24,0.232
9,B25,0.302
10,B26,0.136
11,B27,0.229
12,B28,0.184
13,B29,0.397
14,B30,0.21
15,B31,0.0842
16,B32,-0.0429
